Laboratory results taken from PubChem BioAssay (NCATS).
Inconclusive results are not listed. Activity calls are given as the source filed them. Unless noted, calls come from the whole dose curve; as a rule, active = well fitted curve in the direction sought with a large enough effect; inconclusive = small, poorly fitted or top-dose-only effect, or another doubt; inactive = no such curve, though single readings can be large; an effect the other way counts as inactive or inconclusive.

Columns and labels:
[1] = Primary qHTS for inhibitors of nuclear receptor binding SET domain protein 2 (NSD2) in an RCH-ACV wild type WT cells (2C) (AID 1645877); note: nearly all actives have a fitted effect of over 70% in size; note: potency is the fitted concentration of half-maximal effect
[2] = target: Glutathione peroxidase 1 (Homo sapiens) (UniProt P07203); assay: Primary qHTS Assay for Inhibitors of Recombinant Selenoprotein Glutathione Peroxidase 1 (GPX1) (AID 1845191); note: nearly all actives have a fitted effect of over 65% in size
Summary of the method: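 GR-coupled assay: compounds preincubated 30 min at room temperature with GPX1, then reaction started with CHP; final 10 nM GPX1, 1 mM GSH, 0.5 mM CHP, 0.5 mM NADPH, 100 nM GR, 0.01% BSA, pH 7.5 Tris buffer. NADPH fluorescence (340/450 nm) read at 0 and 15 min.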

[3] = qHTS drug screen for cell cycle checkpoint inhibitors in PARPi-resistant BRCA-mutant ovarian cancer cell lines. (AID 1963452; calls by dose curve); conditions: PEO1/OlaR viability, CellTiter-Glo luminescence, 96 h, stronger effect = lower value
Summary of the method: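 PEO1, PEO4 and PEO1/OlaR ovarian cancer cells, 600 per well, exposed 96 h at 37C to a dilution series. Viability read by CellTiter-Glo luminescence, normalized to DMSO and empty wells; activity summarized as Z-AUC.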

[4] = Primary qHTS for inhibitors of nuclear receptor binding SET domain protein 2 (NSD2) in an isogenic RCH-ACV NSD2 p.E1099K mutant (9B) (AID 1645876); note: nearly all actives have a fitted effect of over 70% in size; note: potency is the fitted concentration of half-maximal effect
[5] = target: Phospholipid hydroperoxide glutathione peroxidase GPX4 (Homo sapiens) (UniProt P36969); assay: Primary qHTS Assay for Inhibitors of Recombinant Selenoprotein Glutathione Peroxidase 4 (GPX4) (AID 1845192); note: potency is the fitted concentration of half-maximal effect; nearly all actives have a fitted effect of over 65% in size
Summary of the method: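 GR-coupled assay: recombinant GPX4 preincubated 30 min with compound at room temperature; final 200 nM GPX4, 1 mM GSH, 0.5 mM cumene hydroperoxide, 0.5 mM NADPH, 100 nM GR, 0.01% BSA, pH 7.5 Tris. NADPH fluorescence (340/450 nm) read at 0 and 15 min.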

[6] = measured here: PEO1 parental Z-AUC

Glutathione peroxidase 1 (Homo sapiens), sequence (P07203 whole entry, looked up): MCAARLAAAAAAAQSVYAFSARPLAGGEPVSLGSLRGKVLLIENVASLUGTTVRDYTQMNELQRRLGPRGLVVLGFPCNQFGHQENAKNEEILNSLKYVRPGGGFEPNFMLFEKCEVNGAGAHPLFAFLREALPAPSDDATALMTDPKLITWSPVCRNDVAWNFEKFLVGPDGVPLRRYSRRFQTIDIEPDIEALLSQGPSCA
Phospholipid hydroperoxide glutathione peroxidase GPX4 (Homo sapiens), sequence (P36969 whole entry, looked up): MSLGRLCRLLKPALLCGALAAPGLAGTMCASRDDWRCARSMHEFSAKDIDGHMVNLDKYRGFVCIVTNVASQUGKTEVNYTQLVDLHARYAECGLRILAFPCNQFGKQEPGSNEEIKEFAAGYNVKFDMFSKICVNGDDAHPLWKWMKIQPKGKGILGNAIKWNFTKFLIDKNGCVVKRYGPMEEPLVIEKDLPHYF

Structure (SMILES) | Potency [1] | Potency [2] | Z-AUC [3] | Z-AUC [3, 6] | Z-AUC ([3]; measured here: PEO4 Z-AUC) | Potency [4] | Potency [5]
O=C(O)CNC(=O)c1ncc(-c2cccc(Cl)c2)cc1O | inactive | inactive | -0.0287 (inactive) | 0.803 | 0.828 |  | 
C[C@H]1C[C@@H](n2c(Nc3ccc(OC(F)(F)F)cc3)nc3cc(CCC(=O)O)ccc32)CC(C)(C)C1 |  | inactive | 0.184 (inactive) | 0.953 | 0.855 | inactive | 2.55 µM (active)
Cc1noc(C)c1-c1ccc(-c2cc(C(N)=O)c(NC(N)=O)s2)c(O[C@H]2CCNC2)c1 | 14.8 µM (active) | inactive | -0.139 (inactive) | -0.81 | -0.908 | 16.6 µM (active) | 
